Tests used:
Assay in all cases: DAPPL (digital affinity profiling via proximity ligation, sequencing); 10 mM Tris-HCl pH 7.5, 50 mM NaCl, 1 mM DTT, 4% glycerol, room temperature, 30 min; GST-TFs on glutathione beads, 16-mer random dsDNA library, 0.1% formaldehyde crosslink after washing; high values mean tight binding
FLI1 = molecular target: T1, FLI1 (Homo sapiens, UniProt Q01543 1-452); conditions: protein: recombinant; tags: N-terminal GST; dsDNA, one strand shown
T1 sequence: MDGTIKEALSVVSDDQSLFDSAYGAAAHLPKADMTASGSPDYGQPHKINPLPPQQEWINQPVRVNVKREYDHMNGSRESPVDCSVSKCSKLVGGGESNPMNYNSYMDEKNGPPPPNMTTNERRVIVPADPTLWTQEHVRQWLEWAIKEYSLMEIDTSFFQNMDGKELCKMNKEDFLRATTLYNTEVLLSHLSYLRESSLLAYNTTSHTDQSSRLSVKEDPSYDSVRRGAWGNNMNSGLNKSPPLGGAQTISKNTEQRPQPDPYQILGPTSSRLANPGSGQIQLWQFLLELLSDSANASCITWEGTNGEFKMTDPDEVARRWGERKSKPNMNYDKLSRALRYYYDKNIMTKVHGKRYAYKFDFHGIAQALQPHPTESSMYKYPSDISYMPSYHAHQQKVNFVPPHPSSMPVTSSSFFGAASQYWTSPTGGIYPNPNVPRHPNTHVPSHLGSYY
Procedure, shortened: (§1)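 Each value of binding signal is a hexamer's read frequency for a factor divided by the same hexamer's frequency in the tag-only sample. Barcoded, bead-captured GST fusions of human transcription factors made in yeast were pooled with that sample and incubated with 200 nmole of a random double-stranded 16-mer DNA library in Tris/NaCl/DTT/glycerol buffer at room temperature for 30 min. Washing, 0.1% formaldehyde crosslinking, proximity ligation, PCR and Illumina NextSeq500 sequencing followed.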

ELK1 = molecular target: T2, ELK1 (Homo sapiens, UniProt P19419 1-428); conditions: protein: recombinant; tags: N-terminal GST; dsDNA, one strand shown
T2 sequence: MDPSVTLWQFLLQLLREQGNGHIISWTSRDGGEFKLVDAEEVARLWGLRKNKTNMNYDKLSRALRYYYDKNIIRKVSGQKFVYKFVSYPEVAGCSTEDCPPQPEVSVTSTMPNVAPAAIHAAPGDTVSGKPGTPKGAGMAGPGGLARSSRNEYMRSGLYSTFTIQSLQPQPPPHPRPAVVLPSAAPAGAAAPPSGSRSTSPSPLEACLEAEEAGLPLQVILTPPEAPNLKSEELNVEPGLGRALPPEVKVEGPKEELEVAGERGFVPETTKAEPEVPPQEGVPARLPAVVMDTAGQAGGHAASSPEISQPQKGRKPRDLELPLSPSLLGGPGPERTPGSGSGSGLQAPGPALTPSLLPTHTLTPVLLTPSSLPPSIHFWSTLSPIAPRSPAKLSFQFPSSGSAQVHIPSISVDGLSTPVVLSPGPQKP
Procedure, shortened: as §1

GABPA = molecular target: T3, GABPA (Homo sapiens, UniProt Q06546 1-454); conditions: protein: recombinant; tags: N-terminal GST; dsDNA, one strand shown
T3 sequence: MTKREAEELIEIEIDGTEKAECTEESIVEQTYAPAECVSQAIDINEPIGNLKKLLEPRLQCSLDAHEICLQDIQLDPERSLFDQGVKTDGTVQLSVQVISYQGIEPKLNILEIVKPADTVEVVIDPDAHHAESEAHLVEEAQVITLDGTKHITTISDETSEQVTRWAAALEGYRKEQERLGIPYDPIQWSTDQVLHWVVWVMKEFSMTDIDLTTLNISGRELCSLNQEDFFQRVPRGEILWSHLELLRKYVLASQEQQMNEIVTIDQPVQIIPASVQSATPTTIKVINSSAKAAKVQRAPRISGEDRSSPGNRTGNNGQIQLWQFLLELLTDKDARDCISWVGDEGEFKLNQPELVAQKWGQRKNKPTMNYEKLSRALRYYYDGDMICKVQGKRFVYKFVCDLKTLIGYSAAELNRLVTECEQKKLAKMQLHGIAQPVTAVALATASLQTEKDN
Procedure, shortened: as §1

ERG = molecular target: T4, ERG (Homo sapiens, UniProt P11308 1-479); conditions: protein: recombinant; tags: N-terminal GST; dsDNA, one strand shown
T4 sequence: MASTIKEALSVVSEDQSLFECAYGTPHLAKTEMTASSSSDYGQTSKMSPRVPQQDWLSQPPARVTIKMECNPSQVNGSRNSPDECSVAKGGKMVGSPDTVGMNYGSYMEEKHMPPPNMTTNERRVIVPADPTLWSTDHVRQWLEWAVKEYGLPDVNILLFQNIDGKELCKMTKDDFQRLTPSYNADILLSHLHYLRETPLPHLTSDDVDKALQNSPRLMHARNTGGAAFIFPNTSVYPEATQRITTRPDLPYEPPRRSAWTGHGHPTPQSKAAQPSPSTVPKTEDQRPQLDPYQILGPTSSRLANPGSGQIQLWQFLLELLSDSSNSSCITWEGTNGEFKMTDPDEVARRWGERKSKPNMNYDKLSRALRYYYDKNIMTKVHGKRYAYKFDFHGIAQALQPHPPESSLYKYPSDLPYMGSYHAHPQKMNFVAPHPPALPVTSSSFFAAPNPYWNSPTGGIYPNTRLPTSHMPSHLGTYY
Procedure, shortened: as §1

ELF1 = ELF1 (Homo sapiens, UniProt P32519 1-619); conditions: protein: recombinant; tags: N-terminal GST; dsDNA, one strand shown
ELF1, sequence (P32519 whole entry): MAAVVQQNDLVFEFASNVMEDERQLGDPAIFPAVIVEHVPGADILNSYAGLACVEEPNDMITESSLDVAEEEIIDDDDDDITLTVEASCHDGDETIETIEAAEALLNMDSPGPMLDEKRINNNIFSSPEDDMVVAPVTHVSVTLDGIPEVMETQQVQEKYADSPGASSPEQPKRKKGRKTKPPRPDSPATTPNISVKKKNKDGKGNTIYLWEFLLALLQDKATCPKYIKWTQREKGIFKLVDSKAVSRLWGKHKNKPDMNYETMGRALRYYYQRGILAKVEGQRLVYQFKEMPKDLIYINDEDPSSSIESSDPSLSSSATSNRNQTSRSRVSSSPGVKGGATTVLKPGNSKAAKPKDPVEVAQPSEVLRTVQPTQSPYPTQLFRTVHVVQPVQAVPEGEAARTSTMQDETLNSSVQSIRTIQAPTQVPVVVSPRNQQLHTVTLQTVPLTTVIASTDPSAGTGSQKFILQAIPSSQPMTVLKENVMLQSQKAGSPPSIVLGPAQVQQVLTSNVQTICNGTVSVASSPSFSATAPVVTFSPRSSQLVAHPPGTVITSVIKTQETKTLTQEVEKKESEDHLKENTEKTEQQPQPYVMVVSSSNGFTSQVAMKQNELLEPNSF
Procedure, shortened: as §1

EHF = molecular target: T5, EHF (Homo sapiens, UniProt Q9NZC4 1-300); conditions: protein: recombinant; tags: N-terminal GST; dsDNA, one strand shown
T5 sequence: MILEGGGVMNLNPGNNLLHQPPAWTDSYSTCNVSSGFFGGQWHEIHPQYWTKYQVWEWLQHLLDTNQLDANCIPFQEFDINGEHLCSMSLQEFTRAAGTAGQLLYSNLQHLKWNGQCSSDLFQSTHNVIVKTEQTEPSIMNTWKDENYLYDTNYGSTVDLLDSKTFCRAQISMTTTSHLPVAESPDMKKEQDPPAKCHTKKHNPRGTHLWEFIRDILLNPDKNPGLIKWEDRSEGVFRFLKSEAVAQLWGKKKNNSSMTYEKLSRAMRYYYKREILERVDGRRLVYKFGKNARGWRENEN
Procedure, shortened: as §1

SPI1 = SPI1 (Homo sapiens, UniProt P17947 1-270); conditions: protein: recombinant; tags: N-terminal GST; dsDNA, one strand shown
Procedure, shortened: as §1

SPIB = SPIB (Homo sapiens, UniProt Q01892 1-262); conditions: protein: recombinant; tags: N-terminal GST; dsDNA, one strand shown
SPIB, sequence (Q01892 whole entry): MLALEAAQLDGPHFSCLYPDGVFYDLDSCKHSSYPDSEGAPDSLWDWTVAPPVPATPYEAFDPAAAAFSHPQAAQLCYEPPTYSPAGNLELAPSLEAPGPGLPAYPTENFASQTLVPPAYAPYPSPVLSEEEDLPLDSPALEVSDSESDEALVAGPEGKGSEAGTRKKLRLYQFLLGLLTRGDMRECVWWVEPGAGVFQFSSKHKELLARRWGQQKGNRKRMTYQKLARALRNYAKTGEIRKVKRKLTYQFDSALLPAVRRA
Procedure, shortened: as §1

ELK3 = molecular target: T6, ELK3 (Homo sapiens, UniProt P41970 1-407); conditions: protein: recombinant; tags: N-terminal GST; dsDNA, one strand shown
T6 sequence: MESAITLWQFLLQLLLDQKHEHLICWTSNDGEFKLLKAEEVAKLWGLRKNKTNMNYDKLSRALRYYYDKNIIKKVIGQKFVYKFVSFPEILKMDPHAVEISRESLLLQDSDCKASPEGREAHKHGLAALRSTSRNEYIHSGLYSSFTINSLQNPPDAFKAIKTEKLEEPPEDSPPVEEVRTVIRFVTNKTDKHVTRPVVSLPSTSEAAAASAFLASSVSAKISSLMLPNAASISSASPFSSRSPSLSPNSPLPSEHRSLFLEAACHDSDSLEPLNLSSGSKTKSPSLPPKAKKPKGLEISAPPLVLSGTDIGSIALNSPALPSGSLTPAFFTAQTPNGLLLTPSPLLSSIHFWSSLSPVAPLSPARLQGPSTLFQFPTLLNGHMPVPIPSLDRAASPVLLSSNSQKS
Procedure, shortened: as §1

FEV = molecular target: T7, FEV (Homo sapiens, UniProt Q99581 1-238); conditions: protein: recombinant; tags: N-terminal GST; dsDNA, one strand shown
T7 sequence: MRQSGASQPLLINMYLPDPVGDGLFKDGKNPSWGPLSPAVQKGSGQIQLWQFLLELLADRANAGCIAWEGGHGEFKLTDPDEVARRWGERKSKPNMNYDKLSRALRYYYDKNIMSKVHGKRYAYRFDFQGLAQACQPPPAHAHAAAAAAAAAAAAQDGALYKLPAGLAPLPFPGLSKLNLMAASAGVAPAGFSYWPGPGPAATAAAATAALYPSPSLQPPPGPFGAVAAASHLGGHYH
Procedure, shortened: as §1

ETV5 = ETV5 (Homo sapiens, UniProt P41161 1-510); conditions: protein: recombinant; tags: N-terminal GST; dsDNA, one strand shown
ETV5, sequence (P41161 whole entry): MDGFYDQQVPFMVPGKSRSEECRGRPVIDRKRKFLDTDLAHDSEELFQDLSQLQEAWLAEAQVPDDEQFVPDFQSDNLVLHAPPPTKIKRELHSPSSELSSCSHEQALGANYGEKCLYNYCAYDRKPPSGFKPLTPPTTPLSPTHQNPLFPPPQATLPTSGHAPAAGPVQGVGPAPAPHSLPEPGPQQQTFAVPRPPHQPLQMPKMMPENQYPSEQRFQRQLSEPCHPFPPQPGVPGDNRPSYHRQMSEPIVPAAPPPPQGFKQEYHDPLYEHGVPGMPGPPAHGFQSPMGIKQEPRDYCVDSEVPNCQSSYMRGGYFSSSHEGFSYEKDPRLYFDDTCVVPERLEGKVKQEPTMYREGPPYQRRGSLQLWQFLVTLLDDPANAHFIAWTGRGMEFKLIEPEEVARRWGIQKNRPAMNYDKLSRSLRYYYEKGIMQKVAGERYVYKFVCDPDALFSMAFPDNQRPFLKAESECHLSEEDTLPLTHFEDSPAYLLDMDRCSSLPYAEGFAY
Procedure, shortened: as §1

HSF1 = HSF1 (Homo sapiens, UniProt Q00613 1-529); conditions: protein: recombinant; tags: N-terminal GST; chain copies: 3; dsDNA, one strand shown
HSF1, sequence (Q00613 whole entry): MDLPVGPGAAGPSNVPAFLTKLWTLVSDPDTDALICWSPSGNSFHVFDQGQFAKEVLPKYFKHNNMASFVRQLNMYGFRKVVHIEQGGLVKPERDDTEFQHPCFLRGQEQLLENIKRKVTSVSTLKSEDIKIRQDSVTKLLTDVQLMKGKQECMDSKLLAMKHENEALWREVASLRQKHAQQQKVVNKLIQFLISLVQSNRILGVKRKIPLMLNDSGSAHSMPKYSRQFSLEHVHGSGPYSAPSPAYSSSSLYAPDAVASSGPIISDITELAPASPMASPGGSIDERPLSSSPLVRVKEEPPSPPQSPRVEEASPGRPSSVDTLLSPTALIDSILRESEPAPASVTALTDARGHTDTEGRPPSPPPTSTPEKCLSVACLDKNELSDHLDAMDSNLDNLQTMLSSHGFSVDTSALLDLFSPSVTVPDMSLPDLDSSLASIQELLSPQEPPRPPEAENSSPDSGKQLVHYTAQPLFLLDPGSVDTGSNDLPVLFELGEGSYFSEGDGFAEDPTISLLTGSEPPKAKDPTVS
Procedure, shortened: as §1

SPIC = molecular target: T8, SPIC (Homo sapiens, UniProt Q8N5J4 1-248); conditions: protein: recombinant; tags: N-terminal GST; dsDNA, one strand shown
T8 sequence: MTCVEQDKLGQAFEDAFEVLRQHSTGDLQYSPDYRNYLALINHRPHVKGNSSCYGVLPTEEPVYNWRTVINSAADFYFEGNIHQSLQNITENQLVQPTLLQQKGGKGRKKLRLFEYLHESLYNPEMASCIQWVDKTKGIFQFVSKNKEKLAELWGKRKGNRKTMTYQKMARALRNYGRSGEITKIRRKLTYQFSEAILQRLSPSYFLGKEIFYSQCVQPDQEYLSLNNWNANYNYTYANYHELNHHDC
Procedure, shortened: as §1

ELF4 = ELF4 (Homo sapiens, UniProt Q99607 1-663); conditions: protein: recombinant; tags: N-terminal GST; dsDNA, one strand shown
ELF4, sequence (Q99607 whole entry): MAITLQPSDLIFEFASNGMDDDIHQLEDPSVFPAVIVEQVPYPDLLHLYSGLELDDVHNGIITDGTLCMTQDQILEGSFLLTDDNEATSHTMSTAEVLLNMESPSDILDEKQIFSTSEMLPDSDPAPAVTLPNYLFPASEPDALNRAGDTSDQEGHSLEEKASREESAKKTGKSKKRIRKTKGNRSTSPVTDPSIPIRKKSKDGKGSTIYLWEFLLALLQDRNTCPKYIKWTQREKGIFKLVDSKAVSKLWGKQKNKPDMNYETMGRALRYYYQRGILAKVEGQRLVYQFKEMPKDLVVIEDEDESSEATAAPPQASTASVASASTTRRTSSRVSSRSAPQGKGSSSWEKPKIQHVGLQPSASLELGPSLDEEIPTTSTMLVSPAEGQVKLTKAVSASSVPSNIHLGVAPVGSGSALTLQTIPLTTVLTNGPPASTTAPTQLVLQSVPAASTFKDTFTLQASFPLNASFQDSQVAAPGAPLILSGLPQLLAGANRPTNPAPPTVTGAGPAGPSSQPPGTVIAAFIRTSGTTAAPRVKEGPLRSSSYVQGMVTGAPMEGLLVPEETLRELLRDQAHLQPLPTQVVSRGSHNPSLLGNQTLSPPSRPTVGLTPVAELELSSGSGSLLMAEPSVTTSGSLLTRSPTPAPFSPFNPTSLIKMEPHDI
Procedure, shortened: as §1

ELK4 = molecular target: T9, ELK4 (Homo sapiens, UniProt P28324-2 1-405); conditions: protein: recombinant; tags: N-terminal GST; dsDNA, one strand shown
T9 sequence: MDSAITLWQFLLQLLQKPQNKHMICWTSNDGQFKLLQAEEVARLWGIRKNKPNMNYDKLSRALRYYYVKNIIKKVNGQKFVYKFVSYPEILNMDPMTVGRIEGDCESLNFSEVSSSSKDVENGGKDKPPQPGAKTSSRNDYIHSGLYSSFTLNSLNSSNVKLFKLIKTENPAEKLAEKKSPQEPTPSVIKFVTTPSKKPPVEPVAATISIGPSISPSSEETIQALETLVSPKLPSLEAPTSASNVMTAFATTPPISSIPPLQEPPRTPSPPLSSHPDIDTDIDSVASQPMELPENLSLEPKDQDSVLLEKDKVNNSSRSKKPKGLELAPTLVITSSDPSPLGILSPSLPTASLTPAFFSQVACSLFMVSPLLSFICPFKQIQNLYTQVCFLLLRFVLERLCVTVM
Procedure, shortened: as §1

ETV2 = molecular target: T10, ETV2 (Homo sapiens, UniProt O00321 1-342); conditions: protein: recombinant; tags: N-terminal GST; dsDNA, one strand shown
T10 sequence: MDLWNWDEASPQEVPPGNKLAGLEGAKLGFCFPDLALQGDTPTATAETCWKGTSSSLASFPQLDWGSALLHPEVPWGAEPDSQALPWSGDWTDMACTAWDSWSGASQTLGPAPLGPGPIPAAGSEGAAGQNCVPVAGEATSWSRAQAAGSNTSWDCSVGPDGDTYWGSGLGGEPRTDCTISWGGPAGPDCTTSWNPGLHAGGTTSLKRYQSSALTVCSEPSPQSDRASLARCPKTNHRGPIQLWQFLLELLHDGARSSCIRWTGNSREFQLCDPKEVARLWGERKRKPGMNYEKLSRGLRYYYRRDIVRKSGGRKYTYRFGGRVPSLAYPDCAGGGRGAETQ
Procedure, shortened: as §1

ELF3 = molecular target: T11, ELF3 (Homo sapiens, UniProt P78545 1-371); conditions: protein: recombinant; tags: N-terminal GST; dsDNA, one strand shown
T11 sequence: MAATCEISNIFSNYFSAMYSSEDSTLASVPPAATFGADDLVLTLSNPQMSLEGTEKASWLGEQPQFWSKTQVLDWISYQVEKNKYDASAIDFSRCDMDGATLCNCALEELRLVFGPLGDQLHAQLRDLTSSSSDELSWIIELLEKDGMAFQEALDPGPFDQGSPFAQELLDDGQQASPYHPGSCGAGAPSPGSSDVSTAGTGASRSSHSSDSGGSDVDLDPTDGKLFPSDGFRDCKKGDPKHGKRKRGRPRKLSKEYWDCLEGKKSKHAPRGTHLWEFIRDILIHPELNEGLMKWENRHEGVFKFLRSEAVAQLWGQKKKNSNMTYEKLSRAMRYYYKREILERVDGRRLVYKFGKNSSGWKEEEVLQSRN
Procedure, shortened: as §1

CRX = CRX (Homo sapiens, UniProt O43186 1-299); conditions: protein: recombinant; tags: N-terminal GST; dsDNA, one strand shown
CRX, sequence (O43186 whole entry): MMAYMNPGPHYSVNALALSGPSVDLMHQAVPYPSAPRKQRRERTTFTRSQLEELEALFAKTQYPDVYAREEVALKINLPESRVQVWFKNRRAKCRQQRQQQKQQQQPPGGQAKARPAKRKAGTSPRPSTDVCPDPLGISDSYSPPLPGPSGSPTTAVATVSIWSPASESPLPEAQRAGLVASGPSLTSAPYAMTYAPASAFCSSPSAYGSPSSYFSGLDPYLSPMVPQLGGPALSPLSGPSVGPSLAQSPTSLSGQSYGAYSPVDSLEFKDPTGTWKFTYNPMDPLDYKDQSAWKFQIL
Procedure, shortened: as §1

In the case of CGATAT, the binding signal (FLI1) is reported as 1.14 fold enrichment (6-mer frequency, TF over GST control), the binding signal (ELK1) is reported as 1.03 fold enrichment (6-mer frequency, TF over GST control) and the binding signal (GABPA) is reported as 1.08 fold enrichment (6-mer frequency, TF over GST control). The binding signal (ERG) was 1.03 fold enrichment (6-mer frequency, TF over GST control), the binding signal (ELF1) was 1.12 fold enrichment (6-mer frequency, TF over GST control) and the binding signal (EHF) was 1.1 fold enrichment (6-mer frequency, TF over GST control). For the same sequence, the binding signal (SPI1) was 1.03 fold enrichment (6-mer frequency, TF over GST control), the binding signal (SPIB) was 1.02 fold enrichment (6-mer frequency, TF over GST control) and the binding signal (ELK3) was 1.06 fold enrichment (6-mer frequency, TF over GST control). For the same sequence, the binding signal (FEV) was 1.07 fold enrichment (6-mer frequency, TF over GST control), the binding signal (ETV5) was 1.05 fold enrichment (6-mer frequency, TF over GST control) and the binding signal (HSF1) was 1.06 fold enrichment (6-mer frequency, TF over GST control). The binding signal (SPIC) was 1.11 fold enrichment (6-mer frequency, TF over GST control), the binding signal (ELF4) was 1.11 fold enrichment (6-mer frequency, TF over GST control) and the binding signal (ELK4) was 1.19 fold enrichment (6-mer frequency, TF over GST control). The binding signal (ETV2) was 1.19 fold enrichment (6-mer frequency, TF over GST control), the binding signal (ELF3) was 1.14 fold enrichment (6-mer frequency, TF over GST control) and the binding signal (CRX) was 1.03 fold enrichment (6-mer frequency, TF over GST control).
